We go through 38 molecules from PubChem BioAssay (NCATS).

Each structure is given as a SMILES string. Records with an inconclusive call do not appear. Entries that show only a call come without a potency. The source made the active and inactive calls. Calls follow the shape of the dose curve; as a rule, active = well fitted inhibition curve with a large enough effect; inconclusive = small, poorly fitted or top-dose-only effect; inactive = no such curve, though single readings can be large or run the other way.

Chain of Papain (Carica papaya) (P00784 whole entry, looked up): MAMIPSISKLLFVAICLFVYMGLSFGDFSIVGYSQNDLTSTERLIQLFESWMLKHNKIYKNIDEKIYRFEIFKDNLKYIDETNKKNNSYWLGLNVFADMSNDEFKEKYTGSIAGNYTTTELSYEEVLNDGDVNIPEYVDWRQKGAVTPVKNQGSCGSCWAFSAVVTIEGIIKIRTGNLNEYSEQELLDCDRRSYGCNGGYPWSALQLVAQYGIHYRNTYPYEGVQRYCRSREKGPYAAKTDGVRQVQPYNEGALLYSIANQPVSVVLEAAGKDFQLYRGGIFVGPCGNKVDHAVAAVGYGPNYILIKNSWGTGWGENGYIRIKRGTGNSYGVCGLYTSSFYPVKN

System in one assay: not listed separately
As to the kind of experiment: Primary qHTS for small molecule stabilizers of the endoplasmic reticulum resident proteome: Secreted ER Calcium Modulated Protein (SERCaMP) assay (AID 1508630). Conditions: SH-SY5Y GLuc-SERCaMP (Gaussia luciferase released on ER calcium loss) secretion, thapsigargin, luminescence; series mostly up to 38.4 µM. The essentials: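 The SH-SY5Y reporter protocol was run at 3 concentrations up to 38.3 uM (primary) or 11 concentrations (follow-up): 16 h compound, 100 nM thapsigargin for 4 h, then extracellular luciferase luminescence.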
(In general: In qHTS, concentration-response curves come from the screen itself.)
For the molecule `NC(N)=NC(N)=Nc1cccc(Cl)c1`, the Potency entry is “inactive”.
The same measure, in the same setting: next, `CCSC(=N)N`: “inactive”; `CC(N)(Cc1ccc(O)cc1)C(=O)O` (stereo unspecified): “inactive”; `CCC1(O)CC2CN(CCc3c([nH]c4ccccc34)[C@@](C(=O)OC)(c3cc4c(cc3OC)N(C=O)C3[C@]45CCN4CC=C[C@@](CC)([C@@H](OC(C)=O)[C@]3(O)C(=O)OC)[C@H]45)C2)C1` (stereo partly specified): “inactive”.
In the case of `Cn1c(=O)c2c(nc(/C=C/c3cccc(Cl)c3)n2C)n(C)c1=O`, the Potency result was “inactive”.
In the case of `CC(C)NC[C@H](O)COc1ccc(CC(N)=O)cc1`, the Potency entry is “inactive”.
Same read-out and setting: under `O=C(O)c1ccccc1Nc1ccccc1` stands “inactive”.
On to `CN1CC(O)C(O)C(O)C1CO` (stereo unspecified), for which the Potency entry is “inactive”.
Turning to `C=CCN1CCc2c(cc(O)c(O)c2Br)[C@@H](c2ccccc2)C1`, the Potency entry was “inactive”.
On the same count and under the same terms, next, `O=C(O)C1=CCNCC1`: “inactive”; `COc1ccccc1N1CCN(CCCCN2C(=O)c3ccccc3C2=O)CC1`: “inactive”.
As for `Cn1c(=O)[nH]c2ncn(C)c2c1=O`, the Potency result is “inactive”.
Consider `Cc1nc(N=Nc2ccc(C(=O)O)cc2)c(COP(=O)(O)O)c(C=O)c1O`, for which the Potency result is “inactive”.

A further assay concerns the target Papain (Carica papaya) (UniProt P00784). Kind of assay: Primary qHTS assay for inhibitors of the protease papain (AID 1645873).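 Also: papain turnover of Z-FR-AMC read as the AMC fluorescence gain over 10 min.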 Also: potency is read from the fitted curve at half-maximal effect. The settings on record: papain Z-FR-AMC cleavage, AMC fluorescence; series mostly up to 49.8 µM.
Take `C=C1C[C@@]23CC[C@H]4[C@@](C)(CCC[C@@]4(C)C(=O)O)[C@@H]2CC[C@]1(O)C3`: the Potency result is “inactive”.
Still for that read-out and setting: next, `CC(C)C[C@H](NC(=O)C1OC1C(=O)O)C(=O)NCCCCN=C(N)N` (stereo partly specified): “inactive”; `NC(N)=NC(N)=Nc1cccc(Cl)c1`: “inactive”; `COC(=O)C(C)(N)Cc1ccc(O)cc1` (stereo unspecified): “inactive”.
Same read-out and setting: under `OC[C@H]1NC[C@@H](O)[C@@H]1O` stands “inactive”; under `CCCCC[C@H](CC(=O)NO)C(=O)N[C@H](C(=O)N1CCC[C@H]1CO)C(C)C`, “inactive”; under `Nc1ccc(N2C(=O)c3ccccc3C2=O)c(Cl)c1`, “inactive”.
Consider `NOCC(=O)O`, for which the Potency entry was “inactive”.
Still for that read-out and setting: next, `C#CC(N)CCC(=O)O` (stereo unspecified): “inactive”; `NC1CONC1=O` (stereo unspecified): “inactive”; `CCSC(=N)N`: “inactive”.
For `NC1(C(=O)O)CCCCC1`, the Potency entry is “inactive”.
On the same count and under the same terms, next, `CC(N)(Cc1ccc(O)cc1)C(=O)O` (stereo unspecified): “inactive”; `CCC1(O)CC2CN(CCc3c([nH]c4ccccc34)[C@@](C(=O)OC)(c3cc4c(cc3OC)N(C=O)C3[C@]45CCN4CC=C[C@@](CC)([C@@H](OC(C)=O)[C@]3(O)C(=O)OC)[C@H]45)C2)C1` (stereo partly specified): “inactive”; `Cn1c(=O)c2c(nc(/C=C/c3cccc(Cl)c3)n2C)n(C)c1=O`: 3.55 µM (active).
The same measure, in the same setting: next, `CC(C)NC[C@H](O)COc1ccc(CC(N)=O)cc1`: “inactive”; `O=C(O)c1ccccc1Nc1ccccc1`: “inactive”; `N[C@@H](Cc1c[nH]c2ccccc12)C(=O)O`: “inactive”.
On the same count and under the same terms, under `COc1ccccc1N1CCN(CCN(C(=O)c2ccc(F)cc2)c2ccccn2)CC1` stands “inactive”; under `NC1(C(=O)O)CC1`, “inactive”; under `O=C(O)CCC/C=C\C[C@@H]1[C@@H](/C=C/[C@H](O)C2Cc3ccccc3C2)[C@@H](F)C[C@@H]1O`, “inactive”.
As to `CCCCOc1cc(CC2CNC(=O)N2)ccc1OC` (stereo unspecified), the Potency entry was “inactive”.
Same read-out and setting: under `O=C(O)C1CCNCC1` stands “inactive”.
As to `CC(=O)SC1CC2=CC(=O)CC[C@]2(C)C2CC[C@@]3(C)C(CC[C@@]34CCC(=O)O4)C12` (stereo partly specified), the Potency entry is “inactive”.
On the same count and under the same terms, under `N[C@H](C(=O)O)[C@H]1C[C@@H]1C(=O)O` stands “inactive”; under `CN1CC(O)C(O)C(O)C1CO` (stereo unspecified), “inactive”; under `COc1ccc(-c2ccc(N)[n+](CCCC(=O)O)n2)cc1`, “inactive”.
Same read-out and setting: under `C=CCN1CCc2c(cc(O)c(O)c2Br)[C@@H](c2ccccc2)C1` stands “inactive”; under `CCOC(=O)C12CC1/C(=N/O)c1ccccc1O2` (stereo unspecified), “inactive”; under `C[N+](C)(C)CC=O`, “inactive”.
Take `O=C(O)C1=CCNCC1`: the Potency entry was “inactive”.
With `CC(N)=NCCCC[C@@H](N)C(=O)O`, the Potency entry is “inactive”.
Take `OCC1NCC(O)C(O)C1O` (stereo unspecified): the Potency result was “inactive”.
Still for that read-out and setting: under `COc1ccccc1N1CCN(CCCCN2C(=O)c3ccccc3C2=O)CC1` stands “inactive”; under `CC[C@H](NC(=O)c1c(C)c(-c2ccccc2)nc2ccccc12)c1ccccc1`, “inactive”.
Consider `Cn1c(=O)[nH]c2ncn(C)c2c1=O`, for which the Potency entry was “inactive”.
On the same count and under the same terms, next, `Cc1nc(N=Nc2ccc(C(=O)O)cc2)c(COP(=O)(O)O)c(C=O)c1O`: “inactive”; `c1ccc(C(NCCNC(c2ccccc2)c2ccccc2)c2ccccc2)cc1`: “inactive”.
